Laboratory results published in PubChem BioAssay AID1159580 (chemical genetic matrix, 2015).
The whole screen tested about 5,500 compounds, of which about 2,000 (36%) were called active. Inconclusive results (about 18%) are left out. No stated cut-off is given here; in the data, active means normalized growth mostly below about 0.91 (no sharp cut-off); inconclusive means no clear call, values can overlap the other calls; inactive means mostly above about 0.92. The list shows a part of the results.

Assay: chemical genetic growth profiling, strain panel (AID 1159580);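 further: tested at 20 µM; growth read once vehicle control cultures reached saturation at 30 °C; 1 = growth at the plate median or of vehicle wells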
Conditions: growth OD

Measured: normalized growth

CC(=O)O[C@H]1C[C@H](O[C@H]2[C@@H](O)C[C@H](O[C@H]3[C@@H](O)C[C@H](O[C@H]4CC[C@@]5(C)C(CCC6C5C[C@@H](O)[C@]5(C)[C@@H](C7=CC(=O)OC7)CC[C@]65O)C4)O[C@@H]3C)O[C@@H]2C)O[C@H](C)[C@H]1O[C@@H]1O[C@H](CO)[C@@H](O)[C@H](O)[C@H]1O (stereo not given in full)
inactive: S. cerevisiae deletion strains, locus YJR075W, strain HOC1, stronger effect = lower value 1.02 | S. cerevisiae deletion strains, locus YKL009W, strain mrt4, stronger effect = lower value 1 | S. cerevisiae deletion strains, locus YKL068W, stronger effect = lower value 1 | S. cerevisiae deletion strains, locus YKL085W, strain MDH1 (second series), stronger effect = lower value 1 | S. cerevisiae deletion strains, locus YKL085W, strain MDH1, stronger effect = lower value 1 | S. cerevisiae deletion strains, locus YKL160W, strain elf1, stronger effect = lower value 1.01 | S. cerevisiae deletion strains, locus YKL190W, strain CNB1, stronger effect = lower value 1.01 | S. cerevisiae deletion strains, locus YKR001C, strain vps1, stronger effect = lower value 1.01 | S. cerevisiae deletion strains, locus YKR026C, strain gcn3, stronger effect = lower value 0.982 | S. cerevisiae deletion strains, locus YKR091W, strain srl3, stronger effect = lower value 1 | S. cerevisiae deletion strains, locus YLL001W, strain dnm1, stronger effect = lower value 1 | S. cerevisiae deletion strains, locus YLL026W, stronger effect = lower value 0.999 | S. cerevisiae deletion strains, locus YLL041C, strain sdh2, stronger effect = lower value 1 | S. cerevisiae deletion strains, locus YLR027C, strain aat2, stronger effect = lower value 1 | S. cerevisiae deletion strains, locus YLR039C, strain RIC1, stronger effect = lower value 1.05 | S. cerevisiae deletion strains, locus YLR058C, strain SHM2, stronger effect = lower value 1.02 | S. cerevisiae deletion strains, locus YLR102C, strain apc9, stronger effect = lower value 0.978 | S. cerevisiae deletion strains, locus YLR113W, strain HOG1, stronger effect = lower value 0.977 | S. cerevisiae deletion strains, locus YLR221C, strain rsa3, stronger effect = lower value 1 | S. cerevisiae deletion strains, locus YLR258W, strain gsy2, stronger effect = lower value 0.994 | S. cerevisiae deletion strains, locus YLR262C, strain YPT6 (second series), stronger effect = lower value 0.999 | S. cerevisiae deletion strains, locus YLR262C, strain YPT6, stronger effect = lower value 1.04 | S. cerevisiae deletion strains, locus YLR268W, strain sec22, stronger effect = lower value 1 | S. cerevisiae deletion strains, locus YLR320W, strain mms22, stronger effect = lower value 0.999 | S. cerevisiae deletion strains, locus YLR330W, strain CHS5, stronger effect = lower value 1.01 | S. cerevisiae deletion strains, locus YLR342W, strain FKS1 (second series), stronger effect = lower value 1.02 | S. cerevisiae deletion strains, locus YLR342W, strain FKS1, stronger effect = lower value 1 | S. cerevisiae deletion strains, locus YLR357W, strain rsc2, stronger effect = lower value 0.993 | S. cerevisiae deletion strains, locus YLR370C, strain arc18, stronger effect = lower value 0.994 | S. cerevisiae deletion strains, locus YLR371W, strain rom2, stronger effect = lower value 0.975 | S. cerevisiae deletion strains, locus YLR384C, strain iki3, stronger effect = lower value 0.988 | S. cerevisiae deletion strains, locus YLR418C, strain cdc73, stronger effect = lower value 1.05 | S. cerevisiae deletion strains, locus YML016C, strain PPZ1, stronger effect = lower value 1.01 | S. cerevisiae deletion strains, locus YML032C, strain rad52, stronger effect = lower value 0.991 | S. cerevisiae deletion strains, locus YML120C, strain ndi1, stronger effect = lower value 0.992 | S. cerevisiae deletion strains, locus YML124C, strain tub3, stronger effect = lower value 0.992 | S. cerevisiae deletion strains, locus YMR058W, strain fet3, stronger effect = lower value 1 | S. cerevisiae deletion strains, locus YMR078C, strain ctf18, stronger effect = lower value 0.984 | S. cerevisiae deletion strains, locus YMR125W, strain sto1, stronger effect = lower value 0.979 | S. cerevisiae deletion strains, locus YMR129W, stronger effect = lower value 0.991 | S. cerevisiae deletion strains, locus YMR205C, strain PFK2, stronger effect = lower value 0.974 | S. cerevisiae deletion strains, locus YMR223W, strain ubp8, stronger effect = lower value 0.997 | S. cerevisiae deletion strains, locus YMR231W, strain pep5, stronger effect = lower value 0.989 | S. cerevisiae deletion strains, locus YMR263W, strain SAP30, stronger effect = lower value 1.01 | S. cerevisiae deletion strains, locus YMR307W, strain GAS1, stronger effect = lower value 1.07 | S. cerevisiae deletion strains, locus YNL067W, strain RPL9B, stronger effect = lower value 1 | S. cerevisiae deletion strains, locus YNL071W, strain lat1, stronger effect = lower value 0.999 | S. cerevisiae deletion strains, locus YNL183C, strain NPR1, stronger effect = lower value 0.922 | S. cerevisiae deletion strains, locus YNL209W, strain ssb2, stronger effect = lower value 0.999 | S. cerevisiae deletion strains, locus YNL233W, strain BNI4, stronger effect = lower value 1.01 | S. cerevisiae deletion strains, locus YNL248C, strain rpa49, stronger effect = lower value 0.998 | S. cerevisiae deletion strains, locus YNL250W, strain rad50, stronger effect = lower value 1.01 | S. cerevisiae deletion strains, locus YNL271C, strain bni1, stronger effect = lower value 1.01 | S. cerevisiae deletion strains, locus YNL298W, strain CLA4, stronger effect = lower value 1 | S. cerevisiae deletion strains, locus YNL307C, strain MCK1, stronger effect = lower value 0.991 | S. cerevisiae deletion strains, locus YNL322C, strain KRE1 (second series), stronger effect = lower value 0.993 | S. cerevisiae deletion strains, locus YNL322C, strain KRE1, stronger effect = lower value 1.01 | S. cerevisiae deletion strains, locus YNR049C, strain mso1, stronger effect = lower value 0.992 | S. cerevisiae deletion strains, locus YNR052C, strain pop2, stronger effect = lower value 0.994 | S. cerevisiae deletion strains, locus YOL006C, strain TOP1, stronger effect = lower value 1.03 | S. cerevisiae deletion strains, locus YOL012C, strain htz1 0.846 | S. cerevisiae deletion strains, locus YOL147C, strain pex11, stronger effect = lower value 0.988 | S. cerevisiae deletion strains, locus YOR001W, strain rrp6, stronger effect = lower value 1.01 | S. cerevisiae deletion strains, locus YOR061W, strain CKA2, stronger effect = lower value 1.01 | S. cerevisiae deletion strains, locus YOR069W, strain VPS5, stronger effect = lower value 1.01 | S. cerevisiae deletion strains, locus YOR070C, strain gyp1, stronger effect = lower value 0.999 | S. cerevisiae deletion strains, locus YOR080W, strain dia2, stronger effect = lower value 0.999 | S. cerevisiae deletion strains, locus YOR083W, strain WHI5, stronger effect = lower value 1 | S. cerevisiae deletion strains, locus YOR106W, strain vam3, stronger effect = lower value 1.01 | S. cerevisiae deletion strains, locus YOR136W, strain idh2, stronger effect = lower value 1 | S. cerevisiae deletion strains, locus YOR144C, strain elg1, stronger effect = lower value 1 | S. cerevisiae deletion strains, locus YOR184W, strain ser1, stronger effect = lower value 1.02 | S. cerevisiae deletion strains, locus YOR231W, strain MKK1, stronger effect = lower value 0.983 | S. cerevisiae deletion strains, locus YOR265W, strain rbl2, stronger effect = lower value 1 | S. cerevisiae deletion strains, locus YOR270C, strain vph1, stronger effect = lower value 0.946 | S. cerevisiae deletion strains, locus YOR290C, strain snf2, stronger effect = lower value 1.02 | S. cerevisiae deletion strains, locus YOR316C, strain cot1, stronger effect = lower value 0.982 | S. cerevisiae deletion strains, locus YPL051W, strain arl3, stronger effect = lower value 1 | S. cerevisiae deletion strains, locus YPL055C, strain LGE1, stronger effect = lower value 0.997 | S. cerevisiae deletion strains, locus YPL078C, strain atp4, stronger effect = lower value 1.02 | S. cerevisiae deletion strains, locus YPL106C, strain sse1, stronger effect = lower value 1 | S. cerevisiae deletion strains, locus YPL240C, strain hsp82, stronger effect = lower value 0.999 | S. cerevisiae deletion strains, locus YPL241C, strain CIN2, stronger effect = lower value 1.01 | S. cerevisiae deletion strains, locus YPL256C, strain CLN2, stronger effect = lower value 0.994 | S. cerevisiae deletion strains, locus YPR119W, strain clb2, stronger effect = lower value 0.981 | S. cerevisiae deletion strains, locus YPR141C, strain kar3, stronger effect = lower value 1.01 | S. cerevisiae deletion strains, locus YPR163C, strain tif3, stronger effect = lower value 0.99 | S. cerevisiae deletion strains, locus YPR167C, strain met16, stronger effect = lower value 1.01 | S. cerevisiae deletion strains, strain wtn01, stronger effect = lower value 1.01 | S. cerevisiae strains, strain wild type, stronger effect = lower value 1.01
